Source: PubChem (National Center for Advancing Translational Sciences (NCATS))
D1 antag = Antagonist of Human D 1 Dopamine Receptor: qHTS; D(1A) dopamine receptor (Homo sapiens), P21728; HEK293 TREx D1 cells, calcium flux, dopamine EC80; active compounds read low; activity change, negative = inhibition, % at 10 µM; 3.2% of 360,000 active; AID 504652, 2011; in the data active = activity change below about -30%
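Kinetic fluorescence of a calcium dye serves as the read-out. D1-expressing Hek293 Trex cells, induced overnight at 30 C, are exposed to compound for 180 s before an EC80 dopamine addition, then read 180 s further.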
D3 ag = qHTS of D3 Dopamine Receptor Agonist: qHTS; 0.58% of 410,000 active; D3R DiscoveRx beta-arrestin cells, luminescence, 90 min; max activation, %; D(3) dopamine receptor (Homo sapiens), P35462; in the data active = max activation above about 30%
Target sequence (P35462 whole entry, looked up): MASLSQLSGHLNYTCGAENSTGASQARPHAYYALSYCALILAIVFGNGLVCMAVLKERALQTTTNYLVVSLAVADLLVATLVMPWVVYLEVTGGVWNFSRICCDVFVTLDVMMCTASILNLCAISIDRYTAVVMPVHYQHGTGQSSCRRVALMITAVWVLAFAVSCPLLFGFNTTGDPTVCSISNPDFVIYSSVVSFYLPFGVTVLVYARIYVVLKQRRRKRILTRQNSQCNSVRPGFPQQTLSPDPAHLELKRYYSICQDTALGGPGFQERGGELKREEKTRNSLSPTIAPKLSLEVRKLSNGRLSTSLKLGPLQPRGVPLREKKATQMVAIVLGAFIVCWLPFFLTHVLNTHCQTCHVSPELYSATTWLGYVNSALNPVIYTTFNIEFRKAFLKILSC
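Cells at 1500/well, incubated overnight, then treated with pinned compounds (dopamine as control) for 90 min at 37 degrees C. DiscoveRx reagent added for 30 - 60 minutes at room temperature; luminescence read.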
D3 antag = qHTS of D3 Dopamine Receptor Antagonist: qHTS; D3R cells, DiscoveRx beta-arrestin luminescence, antagonist mode; active compounds read low; max response, negative = inhibition, %; D(3) dopamine receptor (Homo sapiens), P35462; 2.5% of 360,000 active; in the data active = max response below about -50%
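Cells plated overnight at 1500 cells/well, then exposed to library compounds with dopamine controls for 90 minutes at 37 degrees C. DiscoveRx reagent added for 30–60 minutes at room temperature; luminescence read, quantitative HTS format.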
D1 ag = Allosteric Agonists of the Human D1 Dopamine Receptor: qHTS | D(1A) dopamine receptor (Homo sapiens), P21728 | HEK293 T-REx D1 cells, calcium flux, agonist mode | activation, % at 2 µM | 1% of 360,000 active | AID 504660, 2011; in the data active = activation above about 30%
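Tetracycline-induced HEK293 TREx D1 cells, force-coupled to calcium signalling, were dye-loaded with a no-wash calcium kit. Compound was pin-added after a 10 s baseline. Fluorescence was read kinetically at 1 cycle/s for 180 s, with calcium rises flagged as agonism.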
D1 PAM = Potentiators of Human D1 Dopamine Receptor: qHTS. D(1A) dopamine receptor (Homo sapiens), P21728. HEK293 TREx D1 cells, calcium flux, dopamine EC20 potentiation. potentiation, % at 10 µM. 0.036% of 360,000 active. AID 504651, 2011; in the data active = potentiation above about 30%
A number is an active result; - = inactive; ? = inconclusive; . = not tested or not shown; ! = not confirmed by another sample. The list is not random: actives were taken first. Their share in the collection is about 6.1%.

SMILES | D1 antag | D3 ag | D3 antag | D1 ag | D1 PAM
CCc1ccc(NS(=O)(=O)c2ccc3[nH]cc(C(=O)NCCCOC(C)C)c(=O)c3c2)cc1 | - | - | . | - | -
CCN(CC)S(=O)(=O)c1ccc(NCc2ccccc2)nc1 | - | 33 | - | - | -
Cn1c(SCc2nnc(-c3ccccc3Br)o2)nc2sc3c(c2c1=O)CCC3 | - | 33.7 | - | - | -
CCSc1oc(-c2ccc(F)cc2)nc1S(=O)(=O)c1ccc(C)cc1 | - | - | . | - | -
Cc1ccc2cc(CN(Cc3nnnn3Cc3ccco3)CC3CCCO3)c(=O)[nH]c2c1C (stereo unspecified) | -35 | - | - | - | -
CCOc1ccccc1NC(=O)CSc1nc2ccccc2nc1Cc1ccc(C)cc1 | - | - | . | - | -
CCCOc1ccc(C(=O)CCNc2ccc(C)c(Cl)c2)cc1 | - | - | -83.7 | - | -
COc1ccccc1N1CCN(CCCNC(=O)c2cnn(-c3ccc(C)c(C)c3)c2C2CCN(C(=O)OC(C)(C)C)CC2)CC1 | - | - | . | - | -
COc1cc(CNCCc2ccccc2)cc(Br)c1OCC(=O)Nc1ccccc1C | - | - | - | 51.1 | -
CCCn1cc(S(=O)(=O)c2cccc(Cl)c2)c(=O)c2cc(F)c(N3CCOCC3)cc21 | - | - | . | - | -
Cn1ccc2c(OCC(=O)Nc3ccc([N+](=O)[O-])cc3)cccc2c1=O | -37.0 | - | . | - | -
CC1Cc2cc(S(=O)(=O)N(C)c3ccc(Br)cc3)ccc2N1C(=O)C1CC1 (stereo unspecified) | - | - | . | - | -
COc1ccc(N=Cc2ccccc2O)cc1 | . | - | - | . | .
O=[N+]([O-])c1ccc(OCC(O)CN2CCN(c3ccccc3F)CC2)cc1 (stereo unspecified) | - | 59.4 | - | - | -
CC1(C)CC(=O)C2=C(C1)Nc1ccccc1N1C(=O)c3ccccc3C21 (stereo unspecified) | -42 | - | - | - | -
COc1ccc(-c2noc(C3CC(=O)N(c4ccc(C)c(F)c4)C3)n2)c(OC)c1 (stereo unspecified) | - | - | . | - | -
Cc1ccccc1CS(=O)(=O)c1cn(CC(=O)N2CCC(C)CC2)c2ccccc12 | -64.7 | - | - | - | -
CCC1CCCCN1S(=O)(=O)c1ccc(NC(=O)c2nc(SC)ncc2Cl)cc1 (stereo unspecified) | - | - | . | - | -
CC(=O)c1ccc(S(=O)(=O)NC2CC(=O)N(c3ccc(C)c(C)c3)C2)cc1 (stereo unspecified) | -31 | - | - | - | -
O=C(NCc1ccccc1)C1=C[C@H](c2ccc(Br)cc2)C[C@H](OCc2ccc(CO)cc2)O1 | - | - | - | 32 | -
CCOc1ccccc1NC(=O)Cn1c(=O)nc(-c2ccccc2F)c2cc(Cl)ccc21 | -43 | - | . | - | -
CSc1ccc(C(=S)N2CCN(Cc3ccccc3)CC2)cc1 | - | - | ? | - | -
CCc1ccc(S(=O)(=O)c2nnn3c2nc(NC(C)C)c2sccc23)cc1 | -33 | - | . | - | -
CC(=O)c1ccc(NC(=O)c2cc3c(=O)oc4ccc(C)cc4c3s2)cc1 | - | - | . | - | -
COc1ccc(OCC(=O)Nc2ccc(-c3nc4cc(C)c(C)cc4o3)cc2)cc1 | -31 | - | . | - | -
SMILES | D1 antag | D3 ag | D3 antag | D1 ag | D1 PAM
Cc1ccsc1C(=O)N1CCC1(C)C(=O)NS(=O)(=O)c1ccccc1 (stereo unspecified) | . | - | - | . | .
COc1ccc(CNC(=O)c2cc3c(=O)n(Cc4cccs4)ccc3nc2C)cc1 | - | - | . | - | -
COc1ccc(C(=O)N/C(=C\c2ccco2)C(=O)OCc2ccco2)cc1 | - | - | - | - | -
O=C(NCCN1CCN(c2cccc(Cl)c2)CC1)C1CCCN(S(=O)(=O)c2cnc[nH]2)C1 (stereo unspecified) | - | - | -85.7 | - | .
CC1CCN(CCCNC(=O)c2cc3sccc3n2C)CC1 | - | - | -86 | - | -
N#Cc1cc2ccccc2nc1SCc1cccnc1 | - | - | -83 | - | -
CCCNC(=O)c1[nH]c(C)c(C(=O)OCC)c1C | -40 | . | . | - | -
CC(=O)c1cccc(NC(=O)/C=C/c2ccc([N+](=O)[O-])s2)c1 | - | - | -69 | - | -
CN1CCN(c2ccc(-c3cc(NC=O)c4ncc(-c5ccc(F)cc5)n4c3)cc2)CC1 | . | - | ? | . | .
CCN(CC)CCCNC(=O)c1ccc2c3n(nc2c1)-c1ccc(Cl)cc1CO3 | - | - | -116 | - | -
CCc1nn2c(=O)cc(COC(=O)c3ccccc3NC(=O)C3CCCCC3)nc2s1 | - | - | . | - | -
Oc1ccc(Br)cc1/C=N/Nc1nc(N2CCCCC2)nc(N2CCOCC2)n1 | - | - | - | - | -
Cc1cccc(OCc2nc(CC(=O)Nc3ccc(C)c(C)c3)cs2)c1 | - | - | . | - | -
CCc1ccccc1NC(=O)CN1C(=O)COc2ccc(S(=O)(=O)N3CCCCCC3)cc21 | -46.1 | - | . | - | -
O=C(NCc1ccc(Cl)cc1)C1CCN(c2nn3cc(-c4ccc(F)cc4)nc3s2)CC1 | - | - | . | - | -
CCOC(=O)c1cnc2ccc(OC)cc2c1Nc1ccc(OCc2ccccc2Cl)cc1 | - | - | . | - | -
Cn1ccc2c(OCC(=O)Nc3cc(C(F)(F)F)ccc3Cl)cccc2c1=O | . | - | . | - | -
Cc1ccc(C)c2[nH]c(=O)c(CN(CCN3CCCC3)C(=O)Nc3cccc(Cl)c3)cc12 | - | - | - | 39 | -
CC(=O)c1ccc(NC(=O)c2nc(-c3ccccc3)n(-c3ccccc3Cl)n2)cc1 | - | - | . | - | -
O=S(=O)(c1ccc(F)cc1)N1CCN(c2nc(-c3ccc(F)cc3)nc3cc(Cl)ccc23)CC1 | - | . | . | - | -
CCOC(=O)N1CCN(CC(=O)N2c3ccccc3Sc3ccccc32)CC1 | - | - | - | 47 | -
Cc1nc2c(OCc3cccc(Cl)c3)cccn2c1N(C)Cc1cccs1 | . | - | - | . | .
CCN(C(=O)Cn1c(=O)oc2cc(S(=O)(=O)N3CCCCCC3)ccc21)c1cccc(C)c1 | - | - | . | - | -
O=C(/C=C/c1cccc(OCc2ccccc2)c1)c1cccnc1 | -37 | - | - | - | -
COc1cccc(-c2csc3nc[nH]c(=O)c23)c1 | -34 | - | - | - | -
CC(C)c1cccc(C2=CC(=O)C[C@H](c3ccc(F)cc3)C2)c1 | -39 | - | - | - | -
Cc1cc(=O)n2[nH]c(=O)c(N=Nc3ccccc3)c2[nH]1 | - | - | -84 | - | -
O=S(=O)(Nc1ccccc1)c1ccc(NS(=O)(=O)c2c(F)cccc2F)cc1 | - | 40.7 | - | - | -
